Assay results reported in the supplement of paper PMC6555819.

What follows are sequences tested on FXR:RXRa (NR concentration 270 nM, RXRa partner concentration 90 nM) (assay: PBM binding z-score (relative to random genomic background probes); higher = stronger binding; sequences stand for … in GC…GCGATTGACAGCGTAGAATGAAGG).
Procedure, shortened: (§1)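 Binding buffer was PBS pH 7.4 with 2% milk, 0.02% Triton X-100, 1 mM DTT, 0.2 mg/mL BSA and 0.4 mg/ml salmon testes DNA. In it, ligand-free nuclear receptor dimers were incubated 1 h on custom Agilent 4×180K protein-binding microarrays carrying double-stranded probes. Antibodies against each partner (one per run) detected binding, and z-scores were calculated against random background probes after regression normalization of scanned fluorescence.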

| Sequence | PBM binding z-score |
| --- | --- |
| CGTCCAAGGTCAAAGGTCACTGAAGAGATGACGG | 8.77 |
| CAAACTAGGTCACGAAAGGGCAAAGTCGAATGAC | 5.72 |
| CGAACTAGGTCACCAGGACCGTGAAGAGGTTGGA | 3.87 |
| CGTCCAAGGTCAATTCTAGGTCAGTGAAAGCATT | 6.85 |
| CGTCCAACGTCAAGGTCAGTGAAAGAGACTCGAA | 1.22 |
| TAGCCTAGGTCATGGGCCAGTTTACCACGCGAAC | 4.52 |
| CGAACTAGGTCACAGGACAGTGAAAGGCGACGTA | 4.05 |
| ATATGTAGGTCATCGGGTCATTCAGTTTGCGCAT | 6.61 |
| CGAACTAGGTCCTTGACAGGACAGTGAATAGTAA | -0.28 |
| AAAATGAGGTTAAGATCAGGGAAACAGAATACAT | 2.83 |
| GCTTACGGGTCAAAGGTTATAGTATGAATAGAAT | 6.98 |
| CGAACTAGCTCAAGGACAGTGAATCTCCGCACGC | 0.148 |
| CGCACTAGGTCACCAGGACAGTGAAGAGGTTGGA | 3.84 |
| CAAACCAGGTCACGAAAGGTCAAAGTCGAATGAC | 7.94 |
| ATACCAAGGTGATCGTGAGTTCGTTGATACTAAC | 0.706 |
| ACTAGTGGGTCAGCTGAGGTCACACACAATTCGG | 4.98 |
| CAAGCTAGGTCAAGAGGTCAAAGTCCGCTTCCCG | 7.28 |
| GCTATTAGGTGAAAGGGCAACCGAATGATTCTCG | 0.916 |
| CCGACTGGGGCAAAGGTTACGATACTCAGTACGA | 1.82 |
| GGAACTAGGGCAAAGTTGATAGCATCTGTCGACG | -0.124 |

| Sequence | PBM binding z-score |
| --- | --- |
| CCTACTGGGCCAAAAAGGCCATTGATGCCGATAA | -0.133 |
| CCTACTGGGCCACGAAAGGTCCTTGATTCAGTGA | -0.183 |
| CGAACTAGGTCAAAGGACAGTGTAAGGCGACGTA | 3.76 |
| ACTAGTTGTTCAGCTGAGGTCACACACAATTCGG | 3.49 |
| CGTCTAAGGTCAGCAGGTCAGTGAAAGCGACGTG | 6.71 |
| CCTACTGGGCCAAGGTCATAGATCAGTCAAAGCA | 2.72 |
| TAGCCTAGGTCATTGGGCCAGTATAGTACGCATC | 4.22 |
| CAACCTAGGTCACGAAAGGTCAAAGTCGAATGAC | 7.63 |
| ATATGTAGGTGAGGGTCATTCAGAAAGTAGGGAA | 3.06 |
| ATCGAAAGGTCGAAAGTGAGTATACCCACCCGAA | 3.56 |
| GATTCAGGGTCAGCTAGAGGCCAGAGTATGGAAA | 5.24 |
| CGATCTAGGTCACCAGGACAGTGAAGAGGTTGGA | 3.81 |
| CTAACTAGGTCACCGGAAGGTCAAAGTCCGCATG | 6.39 |
| CGTCCAAGGTCAGCAGGTGAGTGAAAGCGACGTG | 5.14 |
| TCTGCTTGGTCAACGATGGTCAGCTAATCTGCTA | -0.224 |
| CAAACTAGGTCACGAAAGGTCAACGTCGAATGAC | 7.41 |
| CGTCCAAGGTCAATGCTAGCTCAGTGAAAGCATT | 6.48 |
| GCTGCAAGGTCAACTGATGGTCAGCTAAAGCTCG | 7.53 |
| TAGCCTAGGTCATTCAGGGGCCAGAATAGAAAGC | 4.69 |

Each sequence was assayed on LXRa:RXRa (NR concentration 270 nM, RXRa partner concentration 90 nM) in the same assay as above.
Procedure, shortened: as §1

| Sequence | PBM binding z-score |
| --- | --- |
| CGTCCAAGGTCAAAGGTCACTGAAGAGATGACGG | 7.26 |
| CAAACTAGGTCACGAAAGGGCAAAGTCGAATGAC | 6.91 |
| CGAACTAGGTCACCAGGACCGTGAAGAGGTTGGA | 2.36 |
| CGTCCAAGGTCAATTCTAGGTCAGTGAAAGCATT | 5.63 |
| CGTCCAACGTCAAGGTCAGTGAAAGAGACTCGAA | 1.12 |
| TAGCCTAGGTCATGGGCCAGTTTACCACGCGAAC | 3.85 |
| CGAACTAGGTCACAGGACAGTGAAAGGCGACGTA | 2.67 |
| ATATGTAGGTCATCGGGTCATTCAGTTTGCGCAT | 5.82 |
| CGAACTAGGTCCTTGACAGGACAGTGAATAGTAA | -0.522 |
| AAAATGAGGTTAAGATCAGGGAAACAGAATACAT | 2.62 |
| GCTTACGGGTCAAAGGTTATAGTATGAATAGAAT | 5.83 |
| CGAACTAGCTCAAGGACAGTGAATCTCCGCACGC | -0.503 |
| CGCACTAGGTCACCAGGACAGTGAAGAGGTTGGA | 2.51 |
| CAAACCAGGTCACGAAAGGTCAAAGTCGAATGAC | 8.2 |
| ATACCAAGGTGATCGTGAGTTCGTTGATACTAAC | 0.653 |
| ACTAGTGGGTCAGCTGAGGTCACACACAATTCGG | 5.49 |
| CAAGCTAGGTCAAGAGGTCAAAGTCCGCTTCCCG | 6.35 |
| GCTATTAGGTGAAAGGGCAACCGAATGATTCTCG | 1.33 |
| CCGACTGGGGCAAAGGTTACGATACTCAGTACGA | 1.6 |
| GGAACTAGGGCAAAGTTGATAGCATCTGTCGACG | -0.2 |

| Sequence | PBM binding z-score |
| --- | --- |
| CCTACTGGGCCAAAAAGGCCATTGATGCCGATAA | -0.247 |
| CCTACTGGGCCACGAAAGGTCCTTGATTCAGTGA | -0.157 |
| CGAACTAGGTCAAAGGACAGTGTAAGGCGACGTA | 2.6 |
| ACTAGTTGTTCAGCTGAGGTCACACACAATTCGG | 3.18 |
| CGTCTAAGGTCAGCAGGTCAGTGAAAGCGACGTG | 4.48 |
| CCTACTGGGCCAAGGTCATAGATCAGTCAAAGCA | 2.93 |
| TAGCCTAGGTCATTGGGCCAGTATAGTACGCATC | 3.49 |
| CAACCTAGGTCACGAAAGGTCAAAGTCGAATGAC | 8.28 |
| ATATGTAGGTGAGGGTCATTCAGAAAGTAGGGAA | 2.59 |
| ATCGAAAGGTCGAAAGTGAGTATACCCACCCGAA | 3.24 |
| GATTCAGGGTCAGCTAGAGGCCAGAGTATGGAAA | 3.64 |
| CGATCTAGGTCACCAGGACAGTGAAGAGGTTGGA | 2.39 |
| CTAACTAGGTCACCGGAAGGTCAAAGTCCGCATG | 6.17 |
| CGTCCAAGGTCAGCAGGTGAGTGAAAGCGACGTG | 3.02 |
| TCTGCTTGGTCAACGATGGTCAGCTAATCTGCTA | -0.219 |
| CAAACTAGGTCACGAAAGGTCAACGTCGAATGAC | 7.98 |
| CGTCCAAGGTCAATGCTAGCTCAGTGAAAGCATT | 4.48 |
| GCTGCAAGGTCAACTGATGGTCAGCTAAAGCTCG | 5.93 |
| TAGCCTAGGTCATTCAGGGGCCAGAATAGAAAGC | 3.94 |
